# From the supplement of paper PMC6555819
# Key:
# Test in all cases: PBM binding z-score (relative to random genomic background probes); higher = stronger binding; sequences stand for … in GC…GCGATTGACAGCGTAGAATGAAGG
# [1] = test system: FXR:RXRa (NR concentration 270 nM, RXRa partner concentration 90 nM)
# Procedure, shortened: (§1)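 For binding z-scores, the reference was random background probes on custom Agilent 4×180K protein-binding microarrays. These arrays were incubated 1 h with ligand-free nuclear receptor dimers in PBS pH 7.4, 2% milk, 0.02% Triton X-100, 1 mM DTT, 0.2 mg/mL BSA and 0.4 mg/ml salmon testes DNA. Fluorescence was scanned after antibody detection of each partner (one per run) and regression-normalized.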
# [2] = test system: LXRa:RXRa (NR concentration 270 nM, RXRa partner concentration 90 nM)
# Procedure, shortened: as §1
# [3] = test system: LXRa homodimer (NR concentration 270 nM)
# Procedure, shortened: as §1
# [4] = test system: LXRb:RXRa (NR concentration 270 nM, RXRa partner concentration 90 nM)
# Procedure, shortened: as §1
# [5] = test system: LXRb homodimer (NR concentration 270 nM)
# Procedure, shortened: as §1
# [6] = test system: PPARa:RXRa (NR concentration 270 nM, RXRa partner concentration 90 nM)
# Procedure, shortened: as §1
# [7] = test system: PPARg:RXRa (NR concentration 180 nM, RXRa partner concentration 90 nM)
# Procedure, shortened: as §1
# [8] = test system: PPARg:RXRa 270nM:90nM, anti-RXR (NR concentration 270 nM, RXRa partner concentration 90 nM)
# Procedure, shortened: as §1
# [9] = test system: PPARg:RXRa 30nM:10nM, anti-RXR (NR concentration 30 nM, RXRa partner concentration 10 nM)
# Procedure, shortened: as §1
# [10] = test system: PPARg:RXRa 90nM:30nM, anti-RXR (NR concentration 90 nM, RXRa partner concentration 30 nM)
# Procedure, shortened: as §1
# [11] = test system: PPARg:RXRa DBDmut IVT, anti-RXR (DBD mutation: RXRa K156A/R161A, NR concentration 270 nM, RXRa partner concentration 90 nM)
# Procedure, shortened: as §1
# [12] = test system: PPARg:RXRa IVT, anti-PPARg (NR concentration 270 nM, RXRa partner concentration 90 nM)
# Procedure, shortened: as §1
# [13] = test system: PPARg DBDmut:RXRa IVT, anti-PPARg (DBD mutation: PPARg1 K132A/R137A, NR concentration 270 nM, RXRa partner concentration 90 nM)
# Procedure, shortened: as §1
# [14] = test system: PPARg DBDmut IVT, anti-PPARg (DBD mutation: PPARg1 K132A/R137A, NR concentration 270 nM)
# Procedure, shortened: as §1
# [15] = test system: PPARg homodimer (NR concentration 180 nM)
# Procedure, shortened: as §1
# [16] = test system: PXR:RXRa (NR concentration 270 nM, RXRa partner concentration 90 nM)
# Procedure, shortened: as §1
# [17] = test system: PXR homodimer (NR concentration 270 nM)
# Procedure, shortened: as §1
# [18] = test system: RARa:RXR (NR concentration 270 nM, RXRa partner concentration 90 nM)
# Procedure, shortened: as §1
# [19] = test system: RARa homodimer (NR concentration 270 nM)
# Procedure, shortened: as §1
# [20] = test system: RARb:RXRa (NR concentration 270 nM, RXRa partner concentration 90 nM)
# Procedure, shortened: as §1
Sequence,PBM binding z-score [1],PBM binding z-score [2],PBM binding z-score [3],PBM binding z-score [4],PBM binding z-score [5],PBM binding z-score [6],PBM binding z-score [7],PBM binding z-score [8],PBM binding z-score [9],PBM binding z-score [10],PBM binding z-score [11],PBM binding z-score [12],PBM binding z-score [13],PBM binding z-score [14],PBM binding z-score [15],PBM binding z-score [16],PBM binding z-score [17],PBM binding z-score [18],PBM binding z-score [19],PBM binding z-score [20]
CCTTACGGGTCACCAGGTTATAGCACGACGAGCG,5.57,4.07,0.342,3.43,0.0793,5.41,6.15,6.21,2.59,4.99,3.46,5.18,0.0764,-0.404,2.34,3.72,-0.0319,4.62,1.27,4.27
CCTTACGGGTCACTGACAGGTTATAGCATTTGGA,5.52,4.15,0.472,3.5,0.111,5.06,4.48,4.67,1.53,3.39,3.49,3.75,0.989,0.078,3.59,3.81,-0.141,4.92,1.13,4.02
GCTTGTAGATCAAGCTTAAGAAAGACTAAGCTAA,-0.441,-0.75,-0.914,-0.777,-1.32,-0.455,-0.439,-0.251,-0.693,-0.381,0.937,0.0262,-0.496,-0.218,-0.356,-0.566,-0.868,-0.0967,-0.929,-1.78
ATCTCTAGGTAATAAGTTCAGTGAAAGAGAGGAC,0.945,1.09,0.832,0.701,1.15,1.51,1.69,2.39,1.36,2.07,2.07,2.06,1.58,1.43,1.52,1.7,2.13,0.943,1.54,1.83
GTACCAAGGTGAATAGGTCGATGATGAGTAGGCG,0.682,0.499,-0.251,0.484,-0.293,1.89,1.69,1.53,0.803,1.28,1.55,2.61,0.551,-0.172,1.08,0.477,0.109,1.13,0.983,2.01
TCGAATAGGTTAGGGGCATTCAGAATGGCGTCGA,0.35,0.807,-0.0676,1.26,0.0688,1.49,0.443,2.13,2.93,2.56,1.9,0.68,-0.275,-0.57,0.452,0.695,0.0158,0.806,0.0673,1.5
TGTCAAAGTTCCAAGGTAACGTAAGTATCCACAC,0.32,0.139,-0.0669,0.284,0.0682,0.321,0.758,1.18,0.448,1.04,-0.29,1.18,0.991,0.288,0.137,0.082,0.35,0.56,0.373,0.659
CCTACTGGGCCAAGGTCATTTATCAGTCAAAGCA,3,3,1.94,3.53,0.242,3.92,4.1,4.33,1.69,3.57,3.45,4.56,-0.913,-0.873,1.83,3.22,1.73,3.28,0.0192,3.15
CCTAGCAGGCCAATCCGGGTCACTCAAGGCTTGA,2.13,1.84,-0.396,1.47,-0.923,2.78,0.787,1.02,-0.565,0.469,2.27,2.8,-1.26,-0.765,0.726,2.79,-0.246,2.23,-0.442,1.63
GCTGCTAAGTCAGGTTGGTCAGCTAACGGGTACG,-0.434,-0.657,-0.43,-0.836,-0.829,-0.794,-0.46,-0.678,-0.924,-0.942,-0.0465,-0.681,-1.49,-1.03,-0.201,-0.468,-0.643,-0.502,-0.643,-0.0361
CTACCAGGGTGAACAAGGTCGTTGATTACTATTC,0.789,1.46,0.0612,1.76,-0.454,2.41,0.951,1.28,0.0757,0.507,1.3,1.86,0.284,-0.282,1.61,3.12,0.95,2.67,-0.135,1.42
TGTCGGAGGACACGAAGGTCAGAGCTTTCCAGAG,1.23,1.44,-0.131,0.759,-0.905,1.81,0.574,1.14,-0.39,0.47,-0.402,1.54,-0.86,-0.906,1.05,1.79,0.826,1.84,0.146,3.46
ATATGTAGGTTAGATCCGGGTCATTCAGGCTATG,1.55,2.3,0.843,1.99,0.185,3.74,4.17,3.71,1.53,2.86,6.3,6.32,1.34,0.983,1.65,3.1,1.25,3.08,1.01,2.03
ATCTCTAGGTAACAAGTTCAGTCAAAGAGAGGAC,0.865,0.77,0.75,0.867,0.743,1.5,1.4,2.12,1.16,1.85,3.46,2.97,1.25,1.27,1.63,1.77,2.04,1.1,1.66,1.62
TAGCCTAGGTCAGATCGGGACAGTATACGCTATA,3.31,1.3,-0.0323,1.07,-0.146,1.82,0.86,0.922,0.0788,0.727,0.601,1.73,-0.45,-0.46,0.479,1.74,-0.545,1.11,-0.615,3.11
CCGACAGGGGCAGAAAGGTTACCATACCATCCGG,0.56,0.716,-0.132,1.04,-0.954,1.95,1.47,1.96,0.381,1.32,-0.112,0.0354,-1.22,-0.752,1.16,1.25,0.36,1.92,0.385,1.95
CTCGAAAGGTCGGTTGAGCTGAGTATACGGATAA,1.24,0.827,-0.605,0.855,-0.258,2,0.00937,0.523,-0.12,0.207,0.0426,0.318,-0.21,-0.532,0.0115,0.392,-0.439,0.834,0.167,2.58
CCTAGTTGGTCAGGAGGTCACACAACGGATATGA,3.71,3.52,1.69,3.53,0.623,4.25,3.47,4.16,1.47,3.3,1.95,3.66,0.747,0.329,3.64,4.16,1.53,4.94,2.05,3.63
CGTCCAAGGTCAAAGGTAAGTGAAGAGATGACGG,7.07,5.81,0.609,4.33,0.945,6.03,7.34,7,5.4,6.76,3.99,4.46,0.556,-0.194,2.19,4.69,0.799,5.9,0.423,5.23
CCTCGGAGGACAGAAGGTCAGAGATGTCCGCTTT,0.986,1.24,0.141,0.889,-0.867,1.55,0.383,0.542,-0.288,0.432,-0.271,0.124,-1.91,-1.27,1.03,1.41,0.164,1.93,0.613,3.01
CCTCGGAGGACAGAAGGTCAGCGCTGTCCGCTTT,1.68,2.01,0.184,1.17,-0.704,2.2,-0.154,1.57,-0.543,0.613,-0.144,0.0652,-1.29,-1.5,1.24,1.96,-0.497,2.76,0.504,3.68
TCTTGTAGAGCAGCAGGTTAAGAAAGCTGGCCAA,-0.000312,-0.0132,-1.04,-0.257,-1.45,0.529,-0.553,1.04,1.29,1.01,1.09,0.666,-0.321,-1.03,-0.986,-0.26,-1.07,-0.139,-0.879,-0.156
CCTAGCAGCCCAATCTGGGTCACTCAAGGCTTGA,0.0445,0.132,-0.399,0.523,-0.695,2.93,1.6,1.71,-0.36,1.1,3.69,4.29,-0.334,-0.918,0.624,0.268,-0.803,1.12,-0.169,0.878
CCAAGCAGGCCAATCTGGGTCACTCAAGGCTTGA,0.754,1.79,-0.345,0.979,-1.19,3.45,2.46,2.55,0.227,1.63,4.53,4.91,0.213,-1.24,0.382,1.26,-0.284,1.71,-1.17,1.62
ATCTCTAGGTAACAAGTTCCGTGAAAGAGAGGAC,0.25,-0.0278,0.209,0.0127,0.506,0.431,0.903,1.28,0.68,1.07,3.05,2.66,0.253,1.32,0.831,-0.111,0.636,0.015,0.906,0.274
TCCAGTTGGTCACGGAGGTCACACACGACGGGTA,3.34,3.57,2.25,3.33,0.101,3.95,3.15,3.83,2.94,3.43,2.14,3.9,0.387,0.563,2.63,4.5,1.2,4.33,0.942,4
AGTCAAAGTTCAGGACGCGGTAACGTAAAGCACG,3.88,3.44,1.09,1.68,0.0515,3.08,4.39,4.71,1.96,3.51,-0.435,1.23,-0.53,-0.304,1.62,2.37,0.876,2.21,0.353,4.19
AGTCAAAGTTCCTCTAGGTAACGTAAGATATGCT,-0.245,-0.144,-0.104,-0.00782,-0.432,0.0097,0.612,0.996,0.256,0.424,-0.227,1.14,-0.00849,0.378,-0.0696,0.0815,-0.225,0.241,0.00507,0.881
ATCTCTAGGTAACCAATTTCAGTGAATGCCGAAC,0.444,0.64,0.561,0.348,1.28,0.596,0.441,0.547,0.162,0.306,3.89,2.94,1.28,1.42,0.77,0.453,0.601,0.264,0.959,0.458
